Reference: PubChem BioAssay AID1347383 (Zoeller Lab, School of Medicine, Boston University, 2020)
Calls of active or inactive are those of the source.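 Rule for the calls: active = cell survival after UV exposure 2 SD above solvent-only control wells at 10 µM, confirmed on one or two repeats; inactive = the rest.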

Experiment: protection of CHO cells from pyrene-fatty acid UV killing, primary screen, phospholipid biosynthesis inhibitor project, ZR-82 cells, Analyticon library, screen 2 (AID 1347383);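 note: survival reflects blocked phospholipid synthesis cutting uptake of the phototoxic fatty acid; compound and fatty acid exposure 3 h then viability read next day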
Conditions: ZR-82 CHO cells, CellTiter Blue, at 10 µM; peroxisome-deficient CHO-K1 variant, with DGAT-1, DGAT-2 and ACAT inhibitors unless noted

Row | Compound | outcome
1 | COc1ccc([C@@]23CC[C@@H](O)C[C@@H]2N(C)CC3)cc1OC | inactive
2 | CCC1C2CC3C4N(C)c5ccccc5C45CC(C2C5O)N3C1O (configuration not stated) | inactive [setting not given]
3 | C[C@@H]1CCC2[C@@H](C)C(=O)OC3O[C@]4(C)CCC1[C@]32OO4 (some centres not stated) | inactive
4 | CN1C(=O)c2ccccc2NC(=O)[C@]12O[C@@H]2c1ccccc1 | inactive
5 | COc1ccc([C@@]23CC[C@H](O)C[C@@H]2N(C)CC3)cc1OC | inactive
6 | CC(C)=CCOc1c2occc2cc2ccc(=O)oc12 | inactive [setting not given]
7 | CO[C@H]1C[C@H](O[C@H]2CC[C@]3(CO)[C@H]4CC[C@]5(C)[C@@H](C6=CC(=O)OC6)CC[C@]5(O)[C@@H]4CC[C@]3(O)C2)O[C@H](C)[C@H]1O | inactive
8 | C[C@]12CC[C@@H](O[C@@H]3O[C@H](CO)[C@@H](O)[C@H](O)[C@H]3O)C[C@@]1(O)CCC1C2CC[C@]2(C)[C@@H](C3=CC(=O)OC3)CC[C@]12O (some centres not stated) | inactive
9 | CC1(C)C=Cc2c(ccc3c4c([nH]c23)C(C)(C)C2CC35CCCN3C(=O)C2(C4)NC5=O)O1 (configuration not stated) | inactive
10 | C[C@@]1(CO)[C@H](O)CC[C@@]2(C)[C@H]1CC[C@H]1C[C@@H]3C[C@@]12CC[C@]3(O)CO | inactive [setting not given]
11 | CC(C)(C)C1(O)C[C@@H]2OC(=O)C[C@@]23C(=O)O[C@@H]2OC(=O)[C@@H](O)[C@]213 (some centres not stated) | inactive
12 | CC1(C)C=C2C(=O)C(C)(C)C(=O)C(C)(C)C2(O)OO1 (configuration not stated) | inactive
13 | CC(=O)NCCc1c[nH]c2ccccc12 | inactive [setting not given]
14 | COc1cc(C2c3cc4c(cc3C(O)C3COC(=O)C23)OCO4)cc(OC)c1O (configuration not stated) | inactive
15 | CO[C@@H]1[C@H](O)[C@@H](O[C@@H]2C[C@H]3CC[C@@H]4C(CC[C@]5(C)[C@@H](C6=CC(=O)OC6)CC[C@]45O)[C@@]3(C)[C@H](O)C2)O[C@H](C)[C@@H]1O (some centres not stated) | inactive
16 | C[C@]12CC[C@H](O)CC1=CC[C@@H]1C2CC[C@]2(C)[C@@H](C3=CC(=O)OC3)CC[C@]12O (some centres not stated) | inactive
17 | CC#CC#Cc1ccc(C#CC(O)COC(C)=O)s1 (configuration not stated) | inactive
18 | C=C[C@H]1CN2CC[C@H]1C[C@@H]2[C@@H](O)c1ccnc2ccccc12 | inactive
19 | COc1cc(C2c3cc4c(c(O)c3CC3COC(=O)C32)OCO4)cc(OC)c1O (configuration not stated) | inactive [setting not given]
20 | COc1ccc(C23CCC(=O)C=C2N(C)CC3)cc1OC (configuration not stated) | inactive
21 | CO[C@@H]1[C@@H](O)[C@H](C)O[C@@H](O[C@H]2CC[C@]3(C)C4CC[C@]5(C)[C@H](C6=CC(=O)OC6)CC[C@]5(O)C4CC[C@@H]3C2)[C@H]1OC(C)=O (some centres not stated) | inactive
22 | CC[C@H]1CN2CC[C@H]1C[C@@H]2[C@@H](O)c1ccnc2ccc(OC)cc12 | inactive
23 | CC(C)[C@@H](C)/C=C/[C@@H](C)[C@H]1CC[C@@H]2[C@]1(C)CCC1[C@]23C=C[C@]2(C[C@@H](O)CC[C@]12C)OO3 (some centres not stated) | inactive
24 | O=C1N[C@@H](Cc2ccccc2)CN2CCCC[C@@H]12 | inactive
25 | CN1Cc2c(ccc3c2OCO3)[C@@H]2[C@H]1c1cc3c(cc1C[C@@H]2O)OCO3 | inactive
26 | C[C@@]1(C(=O)O)CC[C@]2(C)CC[C@]3(C)C4=CC(=O)c5cc(O)c(O)cc5[C@]4(C)CC[C@@]3(C)[C@@H]2C1 | inactive
27 | CC1CC(C)C(=O)C(C(O)CC2CC(=O)NC(=O)C2)C1 (configuration not stated) | inactive
